Rows were chosen to be rich in hits. Some 10% of all compounds tested hit in one or more screens of this group.
JMJD2A Tudor inh: blocks the human JMJD2A Tudor domain; AlphaScreen JMJD2A-Tudor / H3K4me3 peptide binding; 390,000 tested, 4.4% active; O75164; Potency, µM (doses to about 114 µM), for the others: top-dose activity change, negative = inhibition, hits mostly inhibitors; also: % is scaled to controls: 0 for no effect and ±100 for the full control effect; nearly all actives have a fitted effect of over 50% in size
BAZ2B block: BAZ2B (human) inhibition. AlphaScreen BAZ2B-H3K14Ac peptide displacement. 360,000 tested, 4.4% active. Q9UIF8. AID 504333. Potency, µM (series often up to 114 µM), inactives show top-dose activity change, negative = inhibition, most hits filed as inhibitors; also: % is scaled to controls: 0 for no effect and ±100 for the full control effect; nearly all actives have a fitted effect of over 60% in size
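AlphaScreen displacement: compounds (up to 110uM) incubated 30 min at room temperature with a preformed 50 nM BAZ2B/50 nM biotinylated H3K14Ac peptide complex in PBS pH 7.4 with Tween-20. Donor and acceptor beads at 10 ug/mL final added, 20 min light-protected before reading.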
G9a inh: blocks human histone lysine methyltransferase G9a. G9a H3K9 monomethylation, AlphaScreen, 2 h. Q96KQ7. 350,000 tested, 8.8% active. Potency, µM (top dose mostly 102 µM), for inactives: top-dose activity, negative = inhibition, actives largely listed as inhibitors; also: % is scaled to controls: 0 for no effect and ±100 for the full control effect; nearly all actives have a fitted effect of over 75% in size
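Chemiluminescent proximity detection of H3K9 monomethylation, read after 10 min bead incubation in the dark. Reaction: 20 nM G9a, 500 nM biotin-H3K9 peptide, 20 uM SAM cofactor, 2 h, room temperature, following 15 min enzyme-compound preincubation.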
GLS inh: blocks human kidney-isoform glutaminase activity. Potency, µM (titrated, usually from 45.5 µM), for inactives: at the top dose activity change, negative = inhibition, actives largely listed as inhibitors. 410,000 tested, 0.21% active. GLS enzymatic activity, qHTS titration; also: % is scaled to controls: 0 for no effect and ±100 for the full control effect
Target sequence (O94925 whole entry, looked up, canonical isoform): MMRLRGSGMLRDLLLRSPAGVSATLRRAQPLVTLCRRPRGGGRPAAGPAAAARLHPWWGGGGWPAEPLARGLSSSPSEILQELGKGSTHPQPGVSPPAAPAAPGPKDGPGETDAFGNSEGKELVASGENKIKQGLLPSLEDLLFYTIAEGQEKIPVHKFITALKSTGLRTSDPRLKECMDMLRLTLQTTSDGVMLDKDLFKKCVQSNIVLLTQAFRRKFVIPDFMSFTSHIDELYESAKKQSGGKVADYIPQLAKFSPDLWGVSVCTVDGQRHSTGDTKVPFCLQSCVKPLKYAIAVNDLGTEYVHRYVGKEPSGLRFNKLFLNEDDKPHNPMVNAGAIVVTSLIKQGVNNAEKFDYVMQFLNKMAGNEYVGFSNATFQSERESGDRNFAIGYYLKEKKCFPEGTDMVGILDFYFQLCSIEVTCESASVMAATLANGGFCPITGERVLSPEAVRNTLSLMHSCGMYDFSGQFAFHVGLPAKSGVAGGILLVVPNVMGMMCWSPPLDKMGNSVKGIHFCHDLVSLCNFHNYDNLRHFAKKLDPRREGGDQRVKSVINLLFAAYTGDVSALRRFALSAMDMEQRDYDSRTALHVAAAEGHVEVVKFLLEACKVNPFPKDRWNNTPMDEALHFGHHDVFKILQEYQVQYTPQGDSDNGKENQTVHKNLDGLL
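hKGA in 45 mM KH2PO4 pH 8.2, 0.02% Tween-20 with pin-transferred compounds; 1 mM L-glutamine (stock) plus glutamate oxidase/HRP/Amplex Red coupling added. Fluorescence read initially and after 30 min at RT.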
HP1b chromo inh: HP1-beta chromodomain-methylated histone interaction inhibition; Potency, µM (series often up to 114 µM), for the others: at the highest dose activity change, negative = inhibition, usual class: inhibitors; AID 540317; 390,000 tested, 0.56% active; AlphaScreen HP1-beta / biotin-H3K9me3 peptide binding; P83916; also: nearly all actives have a fitted effect of over 70% in size
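AlphaScreen: HP1-beta (50 nM) preformed 30 min with biotin-H3(1-18)K9me3 peptide (50 nM) in PBS pH 7.4, 0.01% Tween-20. Compound added for 30 min at RT, then streptavidin donor/nickel chelate acceptor beads (10 ug/mL) for 30 min.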
* hit, by the source's call; ? = inconclusive; / = no result shown; ! = not active in a repeat; [ ] = remark or other dose. Calls follow the shape of the dose curve; as a rule, active = well fitted curve in the direction sought with a large enough effect; inconclusive = small, poorly fitted or top-dose-only effect, or another doubt; inactive = no such curve, though single readings can be large; an effect the other way counts as inactive or inconclusive. Potency is read from the fitted curve at half-maximal effect.

SMILES	JMJD2A Tudor inh	BAZ2B block	G9a inh	GLS inh	HP1b chromo inh
CCCCN(C(=O)c1ccccc1F)c1c(N)n(CCC)c(=O)[nH]c1=O	79µM*	-12%	8%	1%	29%
N#Cc1ccc(Oc2ccc(NC(=O)C3CC=CCC3C(=O)O)cc2)cc1 (stereo not drawn)	-13%	2%	12%	-7%	34%
O=C(C[n+]1cccc(NC(=O)c2ccccc2)c1)c1cccc([N+](=O)[O-])c1	-27%	-35%	?	7%	11%
CC(C)(Sc1cc(C(C)(C)C)c(O)c(C(C)(C)C)c1)Sc1cc(C(C)(C)C)c(O)c(C(C)(C)C)c1	-19%	-1%	-1%	12%	41%
Cc1cc(=O)c2c(O)c3c(O)cc(O)c4c5c(O)cc(O)c6c(O)c7c(=O)cc(C)c8c1c2c(c34)c(c65)c78	/	/	8.9µM*	/	/
CCCOc1ccc(N2C(=O)CC(N(CCc3ccc(OC)cc3)C(=O)c3cccc(F)c3)C2=O)cc1 (stereo not drawn)	-29%	4%	45µM*	-2%	12%
Cc1ccccc1Cn1cc(NC(=O)c2cc(C3CC3)on2)cn1	-16%	?	40µM*	-2%	6%[57 µM]
Cn1ccnc1C(O)c1cc(C(C)(C)C)c(O)c(C(C)(C)C)c1 (stereo not drawn)	?	?	50µM*	?	22%
O=c1cnc2cnc(Oc3ccccc3)nc2n1CCc1ccccc1	/	/	-4%[12.7 µM]	/	/
COc1ccc(N2CCn3c2nc2c3c(=O)n(CCCc3ccccc3)c(=O)n2C)cc1	/	8%	-34%	/	/
CCCOC(=O)c1cccc(NC(=O)c2cccnc2)c1	-15%	6%	22%[59 µM]	12%	14%
CCc1nnc(NS(=O)(=O)c2ccc(NC(=S)NC(=O)/C=C/c3ccc(C(C)C)cc3)cc2)s1	56µM*	50µM*	18%[0.501 µM]	20%	?
COc1cc([N+](=O)[O-])cc(/C=N/NC(=O)c2ccc(NC(=O)c3ccc(C)cc3)cc2)c1O	0%[57.1 µM]	12%	24%	0%	36%
Cc1ccc(C)c(CN2C(=O)C3(c4ccccc42)N(c2ccc(Cl)cc2)C(=O)CS3(=O)=O)c1 (stereo not drawn)	-24%	-1%[57.1 µM]	-27%[59 µM]	-3%	11%
Cc1cc2ccccc2n1CCNC(=O)c1cccc(Cl)c1	-24%	-17%	-30%[59 µM]	-7%	14%
O=C(C1CCC(CNS(=O)(=O)c2cccc3nsnc23)CC1)N1CC=C(c2ccccc2)CC1 (stereo not drawn)	-28%	17%	89µM*	-5%	16%
Cc1ccc(CNC(=O)CN(c2ccc(Cl)cc2Cl)S(=O)(=O)c2ccccc2)cc1	-4%	-7%	-27%[59 µM]	1%	36%
Cc1c(NC(=S)NC(=O)c2cccc3ccccc23)cccc1C(=O)O	-3%	-17%	-44%	13%	25%
FC(F)(F)c1ccc(CN2CCN(Cc3ccco3)CC2)cc1	-7%	-1%	50µM*	-8%	19%
COc1cc(/C=C2\SC(=S)N(NC(=O)c3cccc(O)c3)C2=O)ccc1O	?	35µM*	35µM*	0%	45µM*
CCN(Cc1nc2cc(Cl)ccc2c(=O)[nH]1)C(=O)CN1C(=O)NC2(CCCCC2C)C1=O (stereo not drawn)	-18%	-4%	50µM*	1%	-1%
CN(C)NC(=S)NC1CCS(=O)(=O)C1 (stereo not drawn)	32µM*	-16%	50µM*	-5%	10%
CC1=NN(c2ccc(C(=O)O)cc2)C(=O)/C1=C/c1ccc(-c2ccccc2F)o1	/	?	7.9µM*	/	/
CCOc1ccc(CN2CCN(Cc3[nH]c4ccccc4c3C)CC2CCO)cc1 (stereo not drawn)	?	?	6%[12.7 µM]	16%	-9%
COc1ccc(CN2CCN(c3cccc(C)c3C)CC2)cc1OC	7%	56µM*	11µM*	/	17%
SMILES	JMJD2A Tudor inh	BAZ2B block	G9a inh	GLS inh	HP1b chromo inh
O=C(c1ccc2c3c(cccc13)CC2)C1CCCN(Cc2cccnc2)C1 (stereo not drawn)	?	45µM*	/	-23%	-3%[57 µM]
COc1ccc2oc(=O)c(C(=O)N3CCN(C(=O)c4ccco4)CC3)cc2c1	79µM*	8%	18µM*	2%	-7%
CCN1CCN(c2cc3c(cc2F)c(=O)c(C(=O)O)cn3C2CC2)CC1	1%	?	32µM*	-13%	35%
O=C1/C(=C\c2ccccn2)SC(=S)N1c1ccc(S(=O)(=O)Nc2nccs2)cc1	18µM*	50µM*	/	4%	?
CC(=O)N1CCC2(CCCN(Cc3cc(C(F)(F)F)cc(C(F)(F)F)c3)C2)CC1	/	/	-14%[12.7 µM]	/	/
CCC(C)NC(=O)CSc1nc2cc3c(cc2c(=O)n1CCCCCC(=O)NCc1ccc(OC)cc1)OCO3 (stereo not drawn)	-3%	3%	4%[59 µM]	1%	35%
Cc1ccc(CNC(=O)c2ccc(OCC(C)C)cc2)n1C	?	-31%	45µM*	-13%	-2%
COc1ccc(Cn2nnnc2C(c2ccc(N(C)C)cc2)N2CCC(C(N)=O)CC2)cc1 (stereo not drawn)	?	50µM*	13µM*	7%	?
Cc1onc(NC(=O)NC(=O)c2ccccc2F)c1Br	-5%	-9%	/	-3%	19%
COc1ccc(/C=C2/SC(=S)N(CCC(=O)N3CCN(C)CC3)C2=O)cc1	-26%	-4%	?	2%	2%
CCCCn1c(N)c(N(CCC(C)C)C(=O)C2CCCN(C(=O)c3ccc(Cl)cc3)C2)c(=O)[nH]c1=O (stereo not drawn)	?	11%	40µM*	2%	37%
CCC(C(=O)Nc1ccc(C(C)=O)cc1)n1cnc2nc3c(cc2c1=O)CCCC3 (stereo not drawn)	1%	2%	1%[59 µM]	?	29%[57 µM]
CC(=O)Nc1ccc(CN2CCCN(C)CC2)cc1	22µM*	?	20µM*	6%	?
O=C(Nc1ccc2nc(SCC(=O)N3CCCC3)sc2c1)c1cccc(F)c1	-14%	-27%	3%[59 µM]	-8%	54%
COC(=O)CCCSc1nccn1-c1ccccc1	-18%	?	45µM*	-2%	27%
O=C(O)CCc1ccc(-c2cccs2)n1-c1ccc(C(=O)O)cc1	?	-39%	14µM*	25%	8%
COCCN=C1Sc2nc3ccc(C)cc3cc2CN1Cc1cccs1	8%	20%	9%	0%	75%
CC(C)(C)NC(=S)NC(=O)C12CCC3CC(CC(C3)C1)C2	?	71µM*	-34%	-3%	3%
O=C(O)c1ccc(C(S(=O)(=O)c2ccccc2)S(=O)(=O)c2ccccc2)cc1	/	/	/	10%	/
Cc1cc(C)c2c(c1)/C(=c1/sc3n(c1=O)CN(c1ccccc1)CN=3)C(=O)N2	1%	?	?	0%	-5%
COc1ccc(Nc2cc(C(=O)NCCCN(C)Cc3ccccc3)c3ccccc3n2)c(OC)c1	32µM*	?	?	19%	?
Cc1c(Cl)cccc1-n1nnc(-c2nc(-c3ccc4c(c3)OCO4)no2)c1C	-3%	-4%	0%[59 µM]	-5%	26%
CCOc1ccc2c(c1)C(C)=CC(C)(C)N2	?	50µM*	8.9µM*!	-7%	-7%
COCCNC(=O)c1cc2c(c(-c3cccc(C#Cc4ccc(OC)c(OC)c4)c3)n1)[C@@H](CCO)N(S(=O)C(C)(C)C)C2 (stereo partly drawn)	/	/	/	6%	/
COc1cccc(CN2CCC2(C)C(=O)Nc2cccc(Oc3ccccc3)c2)c1F (stereo not drawn)	/	/	/	-3%	/
